Results filed as inconclusive are left out. Entries that show only a call come without a potency. Active and inactive are the calls of the source. The call rests on the fitted dose curve; in most records, active means well fitted curve in the direction sought with a large enough effect; inconclusive means small, poorly fitted or top-dose-only effect, or another doubt; inactive means no such curve, though single readings can be large; an effect the other way counts as inactive or inconclusive.
What was measured:
[1] = target: Glucagon-like peptide 1 receptor (Homo sapiens) (UniProt P43220); assay: qHTS of GLP-1 Receptor Agonists: LOPAC Validation (AID 624148);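 further: higher luminescence signal means agonism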
Glucagon-like peptide 1 receptor (Homo sapiens), sequence (P43220 whole entry, looked up): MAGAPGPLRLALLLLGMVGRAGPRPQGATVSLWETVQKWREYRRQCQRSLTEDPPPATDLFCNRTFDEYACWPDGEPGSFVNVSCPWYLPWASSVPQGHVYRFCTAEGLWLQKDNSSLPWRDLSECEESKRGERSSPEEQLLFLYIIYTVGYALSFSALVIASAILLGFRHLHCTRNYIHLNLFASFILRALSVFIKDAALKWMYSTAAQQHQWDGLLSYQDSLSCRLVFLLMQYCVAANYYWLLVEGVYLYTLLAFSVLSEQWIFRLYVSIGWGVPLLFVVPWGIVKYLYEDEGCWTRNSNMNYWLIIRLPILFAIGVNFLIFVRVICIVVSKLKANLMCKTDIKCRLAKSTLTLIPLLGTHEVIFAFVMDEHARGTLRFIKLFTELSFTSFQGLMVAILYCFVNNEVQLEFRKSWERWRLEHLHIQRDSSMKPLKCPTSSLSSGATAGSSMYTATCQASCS
Outline: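 HEK293 cells stably co-expressing a cAMP-responsive luciferase reporter and a hypersensitive GLP-1R were plated 12 h at 37 °C and exposed to compounds for 4-6 hr at 37 °C, 5% CO2. Luminescence was read 12 min after adding detection reagent.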

[2] = qHTS of Nrf2 Activators: LOPAC Validation (AID 624149)
Outline: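 Following overnight seeding in 5% FBS OPTI-MEM, AREc32_Fluc cells receive compounds for a 24 hr incubation at 37 deg C with 5% CO2. Steady-Glo is added, and after 30 min at RT luminescence is recorded.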

[3] = HTS Assay for Allosteric Antagonists of the Human D2 Dopamine Receptor: Hit Validation in HTRF (AID 624455); further: potency means the concentration at half of the fitted maximal effect;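 further: stable D1 dopamine receptor cell line scored for blocking the D1 response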
Outline: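 Validation of hits used D1 receptor stably expressed in cells with HTRF detection of response inhibition; origin screen measured calcium flux following EC80 dopamine in a force-coupled, inducible Hek293 Trex D2 cell line.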

CCCN1C[C@H](CSC)C[C@@H]2c3cccc4[nH]cc(c34)C[C@H]21
outcome [1]: inactive
outcome [2]: inactive

NC(N)=N/N=C/c1c(Cl)cccc1Cl
outcome [1]: inactive
outcome [2]: inactive

CCCNC(C)C(=O)Nc1ccccc1C (stereo not given)
outcome [1]: inactive
outcome [2]: inactive

CNC1(C)C2CCC(C2)C1(C)C (stereo not given)
outcome [1]: inactive
outcome [2]: inactive

CN(C(=O)CCCOc1ccc2[nH]c(=O)ccc2c1)C1CCCCC1
outcome [1]: inactive
outcome [2]: inactive

CC(C)(C)c1ccc(C(=O)CCCN2CCC(OC(c3ccccc3)c3ccccc3)CC2)cc1
outcome [1]: inactive
outcome [2]: inactive
Potency [3]: inactive

CCn1cc(C(=O)O)c(=O)c2cc3c(cc21)OCO3
outcome [1]: inactive
outcome [2]: inactive

c1cc(CN2CCCCC2)cc(OCCCNc2nc3ccccc3s2)c1
outcome [1]: inactive
outcome [2]: inactive

CCCCNc1ccc(C(=O)OCCN(C)C)cc1
outcome [1]: inactive
outcome [2]: inactive

Cc1nc2sccn2c(=O)c1CCN1CCC(=C(c2ccc(F)cc2)c2ccc(F)cc2)CC1
outcome [1]: inactive
outcome [2]: inactive

NS(=O)(=O)c1cc2c(cc1Cl)NC(C1CC3C=CC1C3)NS2(=O)=O (stereo not given)
outcome [1]: inactive
outcome [2]: inactive

O=C(O)CN(CCN(CC(=O)O)CC(=O)O)CCN(CC(=O)O)CC(=O)O
outcome [1]: inactive
outcome [2]: inactive
Potency [3]: inactive

C(=C\c1ccccc1)/CN1CCN(C(c2ccccc2)c2ccccc2)CC1
outcome [1]: inactive
outcome [2]: inactive

CN(C)[C@@H]1C(=O)C(C(N)=O)=C(O)[C@@]2(O)C(=O)C3=C(O)c4c(O)ccc(Cl)c4[C@@H](O)[C@H]3C[C@@H]12
outcome [1]: inactive
outcome [2]: inactive

Cc1ccc(=O)n(-c2ccccc2)c1
outcome [1]: inactive
outcome [2]: inactive

COCC(=O)O[C@]1(CCN(C)CCCc2nc3ccccc3[nH]2)CCc2cc(F)ccc2[C@@H]1C(C)C
outcome [1]: inactive
outcome [2]: inactive

C[n+]1cc2c3c(ccc2c2ccc4cc5c(cc4c21)OCO5)OCO3
outcome [1]: inactive
outcome [2]: inactive

O=C1CC2(CCCC2)CC(=O)N1CCCCN1CCN(c2ncccn2)CC1
outcome [1]: inactive
outcome [2]: inactive

COC(=O)C1=C(C)NC(C)=C(C(=O)OC(C)(C)CN(C)CCC(c2ccccc2)c2ccccc2)C1c1cccc([N+](=O)[O-])c1 (stereo not given)
outcome [1]: inactive
outcome [2]: inactive
Potency [3]: inactive

C[N+](C)(C)CCCCCCCCCC[N+](C)(C)C
outcome [1]: inactive
outcome [2]: inactive

CCO/C([O-])=N/c1c[n+](N2CCOCC2)no1
outcome [1]: inactive
outcome [2]: inactive

CCOC(=O)C1=C(C)NC(C)=C(C(=O)OC)C1c1cccc(Cl)c1Cl (stereo not given)
outcome [1]: inactive
outcome [2]: inactive
Potency [3]: inactive

CN(C)CC/C=C1\c2ccccc2COc2ccccc21
outcome [1]: inactive
outcome [2]: inactive

CCCC(C(=O)OCCN(CC)CC)(c1ccccc1)c1ccccc1
outcome [1]: inactive
outcome [2]: inactive
Potency [3]: inactive

CCCN(CCC)CCc1cccc2c1CC(=O)N2
outcome [1]: inactive
outcome [2]: inactive

CN1C[C@H](C(=O)N[C@]2(C)O[C@@]3(O)[C@@H]4CCCN4C(=O)[C@H](Cc4ccccc4)N3C2=O)C[C@@H]2c3cccc4[nH]cc(c34)C[C@H]21
outcome [1]: inactive
outcome [2]: inactive

O=C(O)CN(CCOCCOCCN(CC(=O)O)CC(=O)O)CC(=O)O
outcome [1]: inactive
outcome [2]: inactive

CCN(CC)CCNC(=O)c1ccc(NC(C)=O)cc1
outcome [1]: inactive
outcome [2]: inactive

CCCOc1ccccc1-c1nc2n[nH]nc2c(=O)[nH]1
outcome [1]: inactive
outcome [2]: inactive

NCCCNCCSP(=O)(O)O
outcome [1]: inactive
outcome [2]: inactive

CCc1cccc(N(C)C(N)=Nc2cccc3ccccc23)c1
outcome [1]: inactive
outcome [2]: inactive

Brc1c(NC2=NCCN2)ccc2nccnc12
outcome [1]: inactive
outcome [2]: inactive

COc1ccc2c(c1OC)C(=O)O[C@@H]2[C@H]1c2c(cc3c(c2OC)OCO3)CCN1C
outcome [1]: inactive
outcome [2]: inactive

CCCCCCCC/C=C\CCCCCCCC(=O)NCc1ccc(O)c(OC)c1
outcome [1]: inactive
outcome [2]: inactive

C[N+](C)(C)CCOC(N)=O
outcome [1]: inactive
outcome [2]: inactive

CN(C)CC[C@@H](c1ccc(Br)cc1)c1ccccn1
outcome [1]: inactive
outcome [2]: inactive
Potency [3]: inactive

CC(C)COCC(CN(Cc1ccccc1)c1ccccc1)N1CCCC1 (stereo not given)
outcome [1]: inactive
outcome [2]: inactive
Potency [3]: inactive

C=CCc1ccccc1OCC(O)CNC(C)C (stereo not given)
outcome [1]: inactive
outcome [2]: inactive
Potency [3]: inactive

NC/C=C/C(=O)O
outcome [1]: inactive
outcome [2]: inactive
Potency [3]: inactive

CCNC(=O)N1CCN(CCCC(c2ccc(F)cc2)c2ccc(F)cc2)CC1
outcome [1]: inactive
outcome [2]: inactive
Potency [3]: inactive

CCCCNc1c(C(=O)OCC)c(C)nc2c1cnn2CC
outcome [1]: inactive
outcome [2]: inactive
Potency [3]: inactive

CC1=NS(=O)(=O)c2cc(Cl)ccc2N1
outcome [1]: inactive
outcome [2]: inactive
Potency [3]: inactive

NC1=NCC2c3ccccc3Cc3ccccc3N12 (stereo not given)
outcome [1]: inactive
outcome [2]: inactive
Potency [3]: inactive

CN1CCN(CC(=O)N2c3ccccc3C(=O)Nc3cccnc32)CC1
outcome [1]: inactive
outcome [2]: inactive
Potency [3]: 3.66 µM (active)

Cc1cccc(C)c1NC(=O)C(C)N (stereo not given)
outcome [1]: inactive
outcome [2]: inactive
Potency [3]: inactive

FC(F)(F)c1ccccc1-n1ccnc1
outcome [1]: inactive
outcome [2]: inactive
Potency [3]: inactive

OC(CCN1CCCCC1)(c1ccccc1)C1CCCCC1 (stereo not given)
outcome [1]: inactive
outcome [2]: inactive
Potency [3]: inactive

COc1ccc(CCN(C)CCCC(C#N)(c2cc(OC)c(OC)c(OC)c2)C(C)C)cc1OC (stereo not given)
outcome [1]: inactive
outcome [2]: inactive
Potency [3]: inactive

NC(Cc1ccc(Cl)cc1)C(=O)O (stereo not given)
outcome [1]: inactive
outcome [2]: inactive
Potency [3]: inactive

CC(=O)OCC1=C(C(=O)O)N2C(=O)[C@@H](NC(=O)Cc3cccs3)[C@H]2SC1
outcome [1]: inactive
outcome [2]: inactive
Potency [3]: inactive

Reference: PubChem BioAssay (NCATS)
